Results as given in PubChem BioAssay.
Where “and” joins values, the source holds several entries; their conditions need not be identical. Identical values can stand only once. Records with an inconclusive call do not appear. Calls of active or inactive are those of the source. Unless noted, the limit is not given here; nearly all actives have AC50 up to about 26 µM.

Experiments:
[1] = Wnt pathway potentiators raising nuclear beta-catenin – imaging, WNT3A-conditioned medium, mouse C2C12, NPC library, primary screen (AID 1117326; in the data active = nuclear beta-catenin stimulation mostly above about 4.2%, no sharp cut-off; inactive = mostly below about 10%; also: reference of the scale not given here); settings: stronger effect = higher value
[2] = stimulators of insulin release from INS-1E, primary screen, cell-based, 5 mM glucose, NPC library (AID 1117329;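 active = compound raises insulin release from rat beta cells at 5 mM glucose, no numeric limit stated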; also: reference of the scale not given here); settings: rat INS-1E insulin secretion, at 10 µM, stronger effect = higher value
[3] = growth inhibition of GSK3B-pretreated HCT116 cells – cell-based, CellTiter-Glo, 0.2 to 20 µM (AID 1117336;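 active = compounds lowering colon cancer cell viability after pretreatment blocking the GSK3B kinase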); settings: HCT116 viability after GSK3B inhibitor, at 20 µM, stronger effect = higher value
[4] = inhibition of endothelial tube formation, primary screen, imaging, VEGF stimulated, CD31 staining, tube area, NPC library (AID 1117340;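 active = compound that reduces growth-factor-driven endothelial tube area in a mixed cell culture, no cutoff stated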); settings: VEGF-stimulated ADSC/ECFC co-culture, at 10 µM, stronger effect = higher value
[5] = GLP1 release stimulators, primary, NCI-H716, NPC library (AID 1117341;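 active = compound raises GLP1 secretion from the human gut endocrine cells, with no numeric limit stated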; also: reference of the scale not given here); settings: NCI-H716 cells, at 10 µM, stronger effect = higher value
[6] = HCT116 colon cancer cell growth inhibition, primary screen, CellTiter-Glo luminescence, NPC library (AID 1117342;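 active = compounds that lower survival of HCT116 colon cancer cells in the luminescence readout, no numeric limit stated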); settings: at 20 µM (top of the series)
[7] = reduced SW480 viability measured with CellTiter-Glo, NPC library, primary (AID 1117343;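 active = compounds that lower viability of the colon cancer cells in the luminescence readout, with no numeric limit stated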); settings: CellTiter-Glo luminescence; at 20 µM (top of the series) unless noted
[8] = NPC library primary testing for decreased DLD-1 cell viability via CellTiter-Glo (AID 1117346;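 active = compounds that lower survival of DLD-1 colon cancer cells in the luminescence readout, no cutoff given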); settings: DLD-1 viability, CellTiter-Glo luminescence; at 20 µM (top of the series)
[9] = viability loss in pontine glioma line – cell-based, JHH-DIPG-1, MIPE4.0, CellTiter-Glo, qHTS, dose response (AID 1347062; cut-off not given, nearly all actives have AC50 up to about 27 µM); settings: JHH-DIPG-1 viability, CellTiter-Glo ATP luminescence
[10] = viability loss in pontine glioma line – cell-based, SU-DIPG-XXV, MIPE5.0, CellTiter-Glo, qHTS, dose response (AID 1347065); settings: CellTiter-Glo ATP luminescence;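 also: cells exposed to compound for 48 hours before ATP readout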
[11] = growth inhibition of DIPG cells – cell-based, MIPE4.0 library, CellTiter-Glo luminescence, qHTS (AID 1347066; cut-off not given, nearly all actives have AC50 up to about 30 µM;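 also: cells exposed to compound for 48 hours before readout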); settings: SU-DIPG-VI viability, CellTiter-Glo ATP luminescence
[12] = JHH-DIPG-1 glioma cell viability, MIPE5.0 library, CellTiter-Glo luminescence, qHTS (AID 1347067); settings: JHH-DIPG-1 glioma viability, CellTiter-Glo ATP luminescence;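 also: cells exposed to compound for 48 hours before readout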
[13] = growth inhibition of DIPG cells – cell-based, MIPE5.0 library, qHTS (AID 1347068; cut-off not given, nearly all actives have IC50 up to about 30 µM); settings: SU-DIPG-XXV viability
[14] = viability loss with induced miR-34 in A549 – imaging, A549 dox-inducible miR-34, nuclei and caspase counts, primary screen (AID 1347080;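 active = compounds whose cell count with miR-34 switched on is under 0.7 times the count with it off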); settings: A549 miR-34 inducible, Hoechst nuclei count, 48 h
[15] = MELAS cybrid and Rieske KO viability enhancers – cell-based, MELAS cybrids, Rieske KO mouse fibroblasts, CellTiter-Glo, primary screen (AID 1508586;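 active = mean z-score across replicates of 1.96 or higher in either the MELAS or the Rieske mutant cell line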;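 also: z relative to plate mean and SD of compound and empty wells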); settings: low glucose
[16] = viability loss in pontine glioma line – cell-based, SU-DIPG-IV, MIPE4.0, CellTiter-Glo, qHTS, dose response (AID 1347063; cut-off not given, nearly all actives have AC50 up to about 30 µM;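 also: compound exposure lasted 48 hours before the viability readout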); settings: CellTiter-Glo ATP luminescence
[17] = blockers of cellular phospholipid synthesis – cell-based, LOPAC library, screen 4, primary screen (AID 1347384; call rule not given here); settings: animal cells, phospholipid biosynthesis inhibition screen; at 10 µM
[18] = galactose survival enhancers in mitochondrial complex I cybrids – cell-based, galactose medium, ATP luminescence, primary screen (AID 1645843;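 active = z-score of at least 1.8 in each of two replicates, scored against plate mean and spread of sample wells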;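 also: positive z means more ATP and so rescue of galactose-driven cybrid death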); settings: complex I mutant cybrid cells, 72 h, stronger effect = higher value
[19] = stronger effect = lower value, cell number ratio, induced over uninduced
[20] = measured here: relative caspase fold change +Dox/-Dox
[21] = measured here: total cells with miR-34 induction, stronger effect = lower value
[22] = measured here: total cells without miR-34 induction
[23] = MELAS cybrid survival, CellTiter-Glo 48 h, stronger effect = higher value
[24] = Rieske KO mouse fibroblast survival, CellTiter-Glo 72 h

NC(=O)c1ncn([C@@H]2O[C@H](CO)[C@@H](O)[C@H]2O)c1N
1.8%: nuclear beta-catenin stimulation ([1]; stimulation, at 2 µM)
inactive: nuclear beta-catenin stimulation ([1]; at 10 µM) 1.3% | insulin secretion stimulation [2] -2.3% | viability decrease [3] -16.2% | tube area decrease [4] -6.4% | GLP1 secretion stimulation [5] 1.9% | inhibition of viability [6] -20.6% | viability decrease (inhibition) [7] -88.2% | viability decrease (inhibition) [8] -22.4% | outcome [9] | outcome [10] | outcome [11] | outcome [12] | outcome [13]

O=C(O)c1ccc(-n2nc(-c3ccccc3O)nc2-c2ccccc2O)cc1
-2.6%: nuclear beta-catenin stimulation ([1]; stimulation, at 2 µM)
active: viability decrease [3] 112% | tube area decrease [4] 102% | inhibition of viability [6] 112% | viability decrease (inhibition) [7] 130% | viability decrease (inhibition) [8] 93.6% | AC50 [10] 20.9 µM | AC50 [11] 23.5 µM
inactive: nuclear beta-catenin stimulation ([1]; at 10 µM) 28.8% | insulin secretion stimulation [2] 0.8% | GLP1 secretion stimulation [5] 7.6% | outcome [9] | fold change [14, 19] 0.936 | z-score [15, 23] -0.00061
-0.754: z-score [15, 24]
4600: cell count [14, 22]
4300: cell count [14, 21]
1.1: fold change [14, 20]

COc1ccc2cccc(CCNC(C)=O)c2c1
0.28 and -0.0702: z-score [15, 24]
9510 and 5930 and 7430: cell count [14, 22]
0.381 and 0.908 and 0.855: fold change [14, 20]
-1%: nuclear beta-catenin stimulation ([1]; stimulation, at 2 µM)
8590 and 5820 and 7020: cell count [14, 21]
inactive: nuclear beta-catenin stimulation ([1]; at 10 µM) 1.6% | insulin secretion stimulation [2] -1.5% | viability decrease [3] 2.7% | tube area decrease [4] 1% | GLP1 secretion stimulation [5] -0.3% | inhibition of viability [6] 3.7% | viability decrease (inhibition) [7] -8.5% | viability decrease (inhibition) [8] 3.3% | outcome [9] | outcome [16] | outcome [10] | outcome [11] | outcome [12] | outcome [13] | fold change [14, 19] 0.904 and 0.982 and 0.944 | outcome [17] | z-score [15, 23] 0.556 and -0.393 | z-score [18] 0.205

O=[N+]([O-])c1cncn1CCN1CCOCC1
inactive: nuclear beta-catenin stimulation ([1]; at 10 µM) -1.1% | insulin secretion stimulation [2] 0.4% | viability decrease [3] -4.6% | tube area decrease [4] 13.6% | GLP1 secretion stimulation [5] -1.3% | inhibition of viability [6] -5% | viability decrease (inhibition) [7] -2.7% | viability decrease (inhibition) [8] -11.2% | outcome [10] | outcome [12] | outcome [13]
0.4%: nuclear beta-catenin stimulation ([1]; stimulation, at 2 µM)

CC(C(=O)O)c1ccc2c(c1)CC(=O)c1ccccc1S2 (centres undefined)
inactive: nuclear beta-catenin stimulation ([1]; at 10 µM) -0.5% | insulin secretion stimulation [2] 5.5% | viability decrease [3] -7.1% | tube area decrease [4] 2.5% | GLP1 secretion stimulation [5] -2% | inhibition of viability [6] -2.7% | viability decrease (inhibition) [7] 21.1% | viability decrease (inhibition) [8] 7.9% | outcome [10] | outcome [13] | fold change [14, 19] 0.901 | z-score [15, 23] -0.314
0.988: z-score [15, 24]
10800: cell count [14, 22]
9750: cell count [14, 21]
0.594: fold change [14, 20]
-1.2%: nuclear beta-catenin stimulation ([1]; stimulation, at 2 µM)
